The text below walks through data of PubChem BioAssay (NCI).

The panel holds about 79,000 compounds, 15% with a hit somewhere; the sample as a whole holds those more often. A number with no mark means an inactive call. Active and inactive are the calls of the source. No stated cut-off is given here; in the data, active means growth inhibition above about 70%; inactive means the rest.

Assay [1] in a line: NCI Yeast Anticancer Drug Screen. Data for the rad50 strain (AID 155).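 Further: 0% = growth of vehicle-only cultures of the same strain.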 As to conditions: S. cerevisiae rad50 strain growth inhibition, hits give high values. The essentials: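 Vehicle-treated cultures provide the reference for the growth inhibition reported for compound-exposed, repair-deficient yeast.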
Assay [2] is described as follows: NCI Yeast Anticancer Drug Screen. Data for the mec2-1 strain (AID 157). As to conditions: S. cerevisiae mec2-1 strain, hits give high values. The essentials:
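Strain: mec2-1 (DNA repair/cell cycle alteration). Compound exposure, then growth measured; inhibition expressed relative to vehicle.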

Assay [3] is described as follows: NCI Yeast Anticancer Drug Screen. Data for the sgs1 mgt1 strain (AID 161).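 Further: 0% = growth of cultures given vehicle only.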 The following applies: S. cerevisiae sgs1 mgt1 strain, hits give high values. Summed up: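 Inhibition of yeast growth, normalised to vehicle-treated controls, is reported for a strain bearing genetic alterations in DNA damage repair.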
Assay [4] in a line: NCI Yeast Anticancer Drug Screen. Data for the cln2 rad14 strain (AID 165).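 Further: 0% = growth equal to vehicle treated cultures.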 As to conditions: S. cerevisiae cln2 rad14 strain, hits give high values. Summed up:
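Compounds are applied to the cln2 rad14 yeast strain, and growth is then compared with that of vehicle-treated cultures to give inhibition.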

The nature of assay [5]: NCI Yeast Anticancer Drug Screen. Data for the bub3 strain (AID 167). As to conditions: S. cerevisiae bub3 mutant strain, hits give high values. The essentials:
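Mutant yeast screening strain plus compound; vehicle-treated cultures serve as the 0% inhibition reference.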

The nature of assay [6]: NCI Yeast Anticancer Drug Screen. Data for the mlh1 rad18 strain (AID 175). The following applies: S. cerevisiae mlh1 rad18 strain growth inhibition, hits give high values. Summed up:
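Read-out is yeast growth inhibition, calculated against vehicle-only controls. The compound was applied to a strain engineered with DNA damage repair alterations.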

The mark [7] stands for this setting: at 5.0 µM (retest, dose inferred, filed as 0.5).
Setting [8] is: at 50.0 µM (retest, dose inferred, filed as 5.0).

In the case of `CC(=O)N/N=C/c1ccc([N+](=O)[O-])o1`, the growth inhibition in assay [1] (setting [7]) was 13%; in assay [1] (setting [8]), 34%; in assay [1] (at 50.0 µM), 70.2% (active); in assay [2] (setting [7]) it was 2%; in assay [2] (setting [8]) it was 22%; in assay [2] (at 50.0 µM) it was 43.1%. Further, the growth inhibition in assay [3] (setting [7]) is 12%; in assay [3] (setting [8]), 50%; in assay [3] (at 50.0 µM), 81.8% (active); in assay [4] (setting [7]) it was 5%; in assay [4] (setting [8]) it was 13%; in assay [4] (at 50.0 µM) it was 35.5%. For the same molecule, the growth inhibition in assay [5] (setting [7]) is 5%; in assay [5] (setting [8]) it was 22%; in assay [5] (at 50.0 µM) it was 58.5%; in assay [6] (setting [7]) it was 17%; in assay [6] (setting [8]) it was 61%; in assay [6] (at 50.0 µM) it was 84.8% (active).
For `COc1cccc(C2c3cc4c(cc3OC(N3CCCC3)C2C)OCO4)c1` (stereo not drawn), the growth inhibition in assay [1] (setting [7]) is -16%; in assay [1] (setting [8]), 74% (active); in assay [1] (at 50.0 µM), 85.2% (active); in assay [2] (setting [7]), -34%; in assay [2] (setting [8]), 82% (active); in assay [2] (at 50.0 µM), 82% (active). The growth inhibition in assay [3] (setting [7]) is -27%; in assay [3] (setting [8]) it was 54%; in assay [3] (at 50.0 µM), 77.8% (active); in assay [4] (setting [7]), -15%; in assay [4] (setting [8]), 67%; in assay [4] (at 50.0 µM), 76.3% (active). The growth inhibition is -30% in assay [5] (setting [7]); 88% (active) in assay [5] (setting [8]); 85% (active) in assay [5] (at 50.0 µM); -32% in assay [6] (setting [7]); 72% (active) in assay [6] (setting [8]); 80.1% (active) in assay [6] (at 50.0 µM).
With `O=C(Sc1ccccc1)C1OC12CCCCC2` (stereo not drawn), the growth inhibition in assay [1] (setting [7]) is -160%; in assay [1] (setting [8]), -116%; in assay [1] (at 50.0 µM) it was 50.5%; in assay [2] (setting [7]) it was -48%; in assay [2] (setting [8]) it was -44%; in assay [2] (at 50.0 µM), 31.2%. For the same molecule, the growth inhibition in assay [3] (setting [7]) is -68%; in assay [3] (setting [8]) it was -47%; in assay [3] (at 50.0 µM), 63.8%; in assay [4] (setting [7]) it was -62%; in assay [4] (setting [8]), -75%; in assay [4] (at 50.0 µM), -8.05%. For the same molecule, the values for the growth inhibition in assay [5] (setting [7]), in assay [5] (setting [8]) and in assay [5] (at 50.0 µM) were -65%, -57% and 8.8%, respectively.
With `CN1C/C(=C\c2ccccc2)C(=O)/C(=C/c2ccccc2)C1`, the growth inhibition in assay [1] (setting [7]) was 13%; in assay [1] (setting [8]) it was 99% (active); in assay [1] (at 50.0 µM) it was 54.5%; in assay [2] (setting [7]), 16%; in assay [2] (setting [8]), 100% (active); in assay [2] (at 50.0 µM) it was 10.2%. Also, the growth inhibition in assay [3] (setting [7]) is 19%; in assay [3] (setting [8]), 99% (active); in assay [3] (at 50.0 µM), 19%; in assay [4] (setting [7]) it was 14%; in assay [4] (setting [8]), 98% (active); in assay [4] (at 50.0 µM), 52.5%. In addition, the growth inhibition in assay [5] (setting [7]) is 10%; in assay [5] (setting [8]), 99% (active); in assay [5] (at 50.0 µM), 14.6%; in assay [6] (setting [7]), 11%; in assay [6] (setting [8]), 99% (active); in assay [6] (at 50.0 µM) it was 21.4%.
Regarding `S=c1sc2ccccc2n1CNc1ccccc1`, the growth inhibition in assay [1] (setting [7]) was -2%; in assay [1] (setting [8]), 14%; in assay [1] (at 50.0 µM), 64.9%; in assay [2] (setting [7]) it was 0%; in assay [2] (setting [8]) it was 7%; in assay [2] (at 50.0 µM) it was 68.1%. Also, the growth inhibition in assay [3] (setting [7]) was 2%; in assay [3] (setting [8]) it was 53%; in assay [3] (at 50.0 µM), 72.2% (active); in assay [4] (setting [7]), -5%; in assay [4] (setting [8]), -10%; in assay [4] (at 50.0 µM), -40.6%. Moreover, the growth inhibition in assay [5] (setting [7]) is -1%; in assay [5] (setting [8]) it was 18%; in assay [5] (at 50.0 µM) it was 74.3% (active).
On to `CCN1C2=NCCN2S(=O)(=O)c2ccccc21`, for which the growth inhibition was 5% in assay [1] (setting [7]); 11% in assay [1] (setting [8]); -14.4% in assay [1] (at 50.0 µM); 9% in assay [2] (setting [7]); 9% in assay [2] (setting [8]); -4.45% in assay [2] (at 50.0 µM). Further, the growth inhibition in assay [3] (setting [7]) is 8%; in assay [3] (setting [8]) it was 14%; in assay [3] (at 50.0 µM) it was -27.9%; in assay [4] (setting [7]), 14%; in assay [4] (setting [8]) it was 10%; in assay [4] (at 50.0 µM) it was -20.6%. The growth inhibition in assay [5] (setting [7]) was 13%; in assay [5] (setting [8]), 11%; in assay [5] (at 50.0 µM) it was -22.1%.
For the molecule `CCCCCN(CCCCC)CC(=O)OCC1(C)CCCC2(C)C3CCC(C(C)C)=CC3=CCC12` (stereo not drawn), the growth inhibition in assay [1] (setting [7]) is 1%; in assay [1] (setting [8]) it was 22%; in assay [1] (at 50.0 µM) it was -3.45%; in assay [2] (setting [7]), 2%; in assay [2] (setting [8]), 54%; in assay [2] (at 50.0 µM), -9.75%. The growth inhibition was -3% in assay [3] (setting [7]); 80% (active) in assay [3] (setting [8]); 74.2% (active) in assay [3] (at 50.0 µM); -1% in assay [4] (setting [7]); 39% in assay [4] (setting [8]); -59% in assay [4] (at 50.0 µM). For the same molecule, the growth inhibition is 1% in assay [5] (setting [7]); 73% (active) in assay [5] (setting [8]); -8.05% in assay [5] (at 50.0 µM); 2% in assay [6] (setting [7]); 67% in assay [6] (setting [8]); 28.4% in assay [6] (at 50.0 µM).
Regarding `NC1=C(O)C(=O)C(c2c3ccccc3cc3ccccc23)O1` (stereo not drawn), the growth inhibition in assay [1] (setting [7]) was 16%; in assay [1] (setting [8]), 98% (active); in assay [1] (at 50.0 µM), 98.2% (active); in assay [2] (setting [7]) it was 17%; in assay [2] (setting [8]) it was 98% (active); in assay [2] (at 50.0 µM), 98% (active). Also, the growth inhibition was 8% in assay [3] (setting [7]); 98% (active) in assay [3] (setting [8]); 97.8% (active) in assay [3] (at 50.0 µM); 7% in assay [4] (setting [7]); 95% (active) in assay [4] (setting [8]); 95.9% (active) in assay [4] (at 50.0 µM). The growth inhibition is 16% in assay [5] (setting [7]); 98% (active) in assay [5] (setting [8]); 97.3% (active) in assay [5] (at 50.0 µM); 4% in assay [6] (setting [7]); 98% (active) in assay [6] (setting [8]); 97.5% (active) in assay [6] (at 50.0 µM).
Turning to `COc1cc(NCCCCCNC(C)C)c2ncc(C)c(C)c2c1`, the growth inhibition in assay [1] (setting [7]) is 3%; in assay [1] (setting [8]), 36%; in assay [1] (at 50.0 µM), 75.7% (active); in assay [2] (setting [7]), -4%; in assay [2] (setting [8]) it was 6%; in assay [2] (at 50.0 µM), 44.5%. The growth inhibition was 3% in assay [3] (setting [7]); 23% in assay [3] (setting [8]); 61.4% in assay [3] (at 50.0 µM); 7% in assay [4] (setting [7]); 20% in assay [4] (setting [8]); 12.1% in assay [4] (at 50.0 µM). Besides, the growth inhibition in assay [5] (setting [7]) was 3%; in assay [5] (setting [8]) it was 35%; in assay [5] (at 50.0 µM) it was 79% (active).
On to `O=C1CNCCCN2CCN(CCCNCC(=O)Nc3ccc(cc3)S(=O)(=O)c3ccc(cc3)NC(=O)CNCCCN3CCN(CCCNCC(=O)Nc4ccc(cc4)S(=O)(=O)c4ccc(cc4)N1)CC3)CC2`, for which the growth inhibition was 1% in assay [1] (setting [7]); 99% (active) in assay [1] (setting [8]); 98.8% (active) in assay [1] (at 50.0 µM); -25% in assay [2] (setting [7]); 99% (active) in assay [2] (setting [8]); 98.8% (active) in assay [2] (at 50.0 µM). Also, the growth inhibition is -14% in assay [3] (setting [7]); 99% (active) in assay [3] (setting [8]); 99% (active) in assay [3] (at 50.0 µM); -5% in assay [4] (setting [7]); 99% (active) in assay [4] (setting [8]); 96.8% (active) in assay [4] (at 50.0 µM). Moreover, the growth inhibition in assay [5] (setting [7]) was -3%; in assay [5] (setting [8]), 99% (active); in assay [5] (at 50.0 µM), 97.8% (active); in assay [6] (setting [7]), -11%; in assay [6] (setting [8]), 99% (active); in assay [6] (at 50.0 µM) it was 98.7% (active).
